HT1080 IDH1KD tx = kills HT-1080 cells with IDH1 knockdown; HT-1080 IDH1 knockdown viability, ATP luminescence, 48 h; Potency, µM (titrated, usually from 46.1 µM), actives largely listed as cytotoxic; hit rate 2% among 360,000
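Using the IDH1-knockdown HT-1080 line run in the same batch and compound series as the NT line, viability after 48 h at 37 °C was determined by CellTiter-Glo luminescence and expressed as % activity.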
HT1080-NT tox = kills 2HG-producing HT-1080-NT fibrosarcoma cells | Potency, µM (titrated, usually from 46.1 µM), most hits filed as cytotoxic | hit rate 1.6% among 360,000 | HT-1080-NT fibrosarcoma viability, CellTiter-Glo ATP luminescence, 48 h;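 also: NT is the 2HG producing partner of a matched IDH1 knockdown line; nearly all actives have a fitted effect of over 55% in size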
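Viability by CellTiter-Glo luminescence after 48 h compound exposure at 37C of HT-1080-NT cells (750/well, RPMI, 5% FBS). % activity scaled between DMSO wells and medium-only wells, then curve-fitted and categorized by curve class.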
KB-V1 MDR tox = KB-V1 MDR subline cytotoxicity; KB-V1 MDR cells viability, CellTiter-Glo, 72 h; Potency, µM (top dose mostly 46.1 µM), hits mostly cytotoxic; hit rate 3.4% among 400,000; also: nearly all actives have a fitted effect of over 60% in size
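KB-V1, DMEM (no phenol red) + 10% FBS; cpd pin-transferred, titration series; 72 h, 37 degrees C; CellTiter-Glo, luminescence. Data normalized, curve-fit.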
TDP1 cell noCPT = qHTS for Inhibitors of human tyrosyl-DNA phosphodiesterase 1 (TDP1): qHTS in cells in absence of CPT; DT40 Tdp1-/- hTDP1 cells, no CPT, ATP luminescence, 48 h; Potency, µM (series often up to 46.2 µM), most hits filed as inhibitors; hit rate 15% among 420,000; also: nearly all actives have a fitted effect of over 55% in size
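Growth of hTDP1-complemented DT40 Tdp1-knockout cells is measured by ATP luminescence after at least 48 hr compound exposure at 37 °C, with DMSO substituting for the 20 nM CPT used in the parallel screen.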
KB-3-1 tox = kills parental KB-3-1 adenocarcinoma cells | KB-3-1 viability, CellTiter-Glo ATP luminescence, 72 h | Potency, µM (highest dose often 46.1 µM), actives largely listed as cytotoxic | hit rate 1.4% among 400,000; also: nearly all actives have a fitted effect of over 60% in size
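Cytotoxicity in the drug-sensitive parental line KB-3-1 was scored as loss of CellTiter-Glo luminescence following 72 h incubation with compound. Values come from curve fitting of normalized concentration-response data.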
TDP1 cell CPT = growth inhibition of DT40 Tdp1-/-;hTDP1 cells with camptothecin (screen for TDP1 inhibitors); chicken DT40 Tdp1-/-;hTDP1 cells + 20 nM CPT, ATP luminescence, 48 h; Potency, µM (series often up to 46.2 µM), usual class: inhibitors; hit rate 12% among 420,000; AID 686979; also: nearly all actives have a fitted effect of over 55% in size
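Chicken DT40 Tdp1-/- cells complemented with human TDP1, 400 cells/well, exposed to compounds plus 20 nM camptothecin for at least 48 h at 37 C; viability read as ATP content by CellTiter-Glo luminescence.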
Numbers stand for hits; . = inactive; ? = inconclusive; / = no result given. This is a sample that favours compounds with a hit; in the whole collection about 19% have one here. Calls follow the shape of the dose curve; as a rule, active = well fitted curve in the direction sought with a large enough effect; inconclusive = small, poorly fitted or top-dose-only effect, or another doubt; inactive = no such curve, though single readings can be large; an effect the other way counts as inactive or inconclusive.

SMILES	HT1080 IDH1KD tx	HT1080-NT tox	KB-V1 MDR tox	TDP1 cell noCPT	KB-3-1 tox	TDP1 cell CPT
CCC1CCCCN1S(=O)(=O)c1ccc(N2CCCCS2(=O)=O)cc1 (configuration not stated)	/	/	.	?	.	?
CCC(CC)C(=O)Nc1cccc(S(=O)(=O)c2cccc(NC(=O)C(CC)CC)c2)c1	.	.	.	.	.	.
O=C(/C=C/Nc1ccc(Oc2ccccc2Cl)cc1)c1ccco1	?	?	?	15µM	21µM	18µM
CCOCCCNC(=O)C1CCCN(S(=O)(=O)c2cccc3nsnc23)C1 (configuration not stated)	.	.	.	.	.	.
CCc1ccccc1NC(=O)C1CCCN(S(=O)(=O)c2cccc3nsnc23)C1 (configuration not stated)	/	/	.	?	.	?
C[C@@H]1[C@H]2[C@@H]3CC[C@@H](C3)[C@H]2CN[C@H]1c1cn(Cc2ccccc2)c2ccccc12	.	.	.	?	.	16µM
O/N=C(\Cn1ccnc1)c1ccccc1	.	.	.	.	.	.
COc1cc(CC(=O)NNC(=O)c2cc(C)oc2C)cc(OC)c1OC	.	.	.	.	.	.
CCOC(=O)C(/C=C(\C#N)C(=O)OCC)=C(/N)N1CCN(c2ccc(Cl)cc2)CC1	.	.	.	16µM	?	.
COc1cc(NC(=O)CCc2c(C)nc3c4c(C)cc(C)nc4nn3c2C)cc(OC)c1	/	/	.	?	.	?
COc1ccc(NC(=O)/C=C\C(=O)N(c2ccc(C(C)C)cc2)C(C(=O)NCc2ccco2)c2ccc(F)cc2)cc1 (configuration not stated)	/	/	/	?	/	18µM
CC(C)CC(=O)Nc1nnc(S(=O)(=O)N(C)Cc2ccc(Cl)cc2)s1	/	/	.	.	.	.
O=C(c1ccco1)N1CCN(CC(O)COc2ccc3oc4ccccc4c3c2)CC1 (configuration not stated)	?	.	?	?	.	18.4µM
O=C(CSc1nc2ncc(Cl)cc2[nH]1)c1ccc2c(c1)OCO2	.	.	.	.	.	.
Cc1nc2ccccn2c(=O)c1NC(=O)c1ccc(C(F)(F)F)cc1	/	/	/	?	/	.
Cc1ccc(OCc2cc(C(=O)NCc3cnn(-c4cccc(F)c4)c3)no2)cn1	.	.	.	?	.	?
COc1ccccc1CN(C(=O)CNC(=O)c1ccco1)C(C(=O)NCC1CCCO1)c1ccccc1 (configuration not stated)	.	.	.	?	.	.
O=C(N/N=C/c1cccc(Oc2ccccc2)c1)c1cccc(O)c1	21µM	?	.	?	?	?
CC1(C)CC(C(=O)Nc2ccccc2)C(=O)O1 (configuration not stated)	.	.	.	.	.	.
O=C(N1CCN(c2cccc(Cl)c2)CC1)C1(c2cccs2)CCOCC1	.	.	4.61µM	20.6µM	?	23.1µM
CCCc1oc2ccc(NS(=O)(=O)c3ccc(OC)cc3)cc2c1C(=O)OCC	/	/	/	1.16µM	/	1.84µM
CCOC(=O)c1cccc(NC(=O)CSc2nc3cccnc3n2C)c1	.	.	?	16µM	.	21µM
CC(Sc1nnc(C2CC2)n1C1CC1)C(=O)NC1(C#N)CCCCC1 (configuration not stated)	.	.	/	.	/	?
O=C1[C@H]2C(c3ccccc3)=NN(c3ccccc3)[C@H]2C(=O)N1c1ccccc1	.	.	.	.	?	.
CN(Cc1ccccc1)S(=O)(=O)c1ccc(NC(=O)C2CCCCC2C(=O)O)cc1 (configuration not stated)	.	.	21µM	.	.	.
CC(=O)c1ccc(S(=O)(=O)N2CCN(CC(=O)NC(=O)NC3CCCCC3)CC2)cc1	.	.	.	?	.	.
CC(OC(=O)c1snc(C(=O)NC2CCCCC2)c1N)C(=O)NC(C)(C)C (configuration not stated)	?	.	?	13µM	.	14µM
COc1ccccc1CNC(=O)CN1C(=O)NC(Cc2ccccc2)(c2ccccc2)C1=O (configuration not stated)	.	.	.	.	.	.

Screens as filed in PubChem.
